Results: PubChem BioAssay (Tox21)
Records with an inconclusive call do not appear. Entries that show only a call come without a potency. Activity calls are given as the source filed them. Unless noted, the call rests on the fitted dose curve; in most records, active means well fitted curve in the direction sought with a large enough effect in the repeat runs; inconclusive means weak or mixed curves; inactive means no such curve, though single readings can be large; an effect the other way counts as inactive or inconclusive.

How the values were obtained:
[1] = qHTS assay to identify small molecule agonists of the sonic hedgehog signaling (Shh) pathway (AID 1259368; calls by dose curve;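 further: NIH/3T3-derived 3T3Gli1-Luc cells carrying a stable Gli1-driven firefly luciferase reporter; series mostly up to about 92 µM; nearly all actives have a fitted effect of over 15% in size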)
Method in brief: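 Read-out: firefly luciferase luminescence from a Gli1 response element reporter stably integrated in NIH/3T3-derived 3T3Gli1-Luc cells, measured 30 min at room temperature after reagent addition. Compound exposure lasted 24 hr at 37 C, 5% CO2.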

[2] = qHTS assay to identify small molecule antagonists of the sonic hedgehog signaling (Shh) pathway (AID 1259369; calls by dose curve; further: nearly all actives have a fitted effect of over 45% in size; further: potency means the concentration at half of the fitted maximal effect)
Method in brief: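 Luminescence readout: firefly Luc under Gli1 response element in 3T3Gli1-Luc cells (NIH/3T3 clone). Antagonist mode, stimulation by conditioned medium; compound exposure 24hr at 37 C, 5% CO2.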

[3] = biological target: Estrogen receptor beta (Homo sapiens) (UniProt Q92731); experiment: qHTS assay to identify small molecule agonists of the estrogen receptor beta (ER-beta) signaling pathway (AID 1259377; active means well fitted activation curve with a large enough effect in the signal ratio in the repeat runs, not every such curve was filed as active; the % refers to the signal ratio)
Chain of Estrogen receptor beta (Homo sapiens) (Q92731 whole entry, looked up): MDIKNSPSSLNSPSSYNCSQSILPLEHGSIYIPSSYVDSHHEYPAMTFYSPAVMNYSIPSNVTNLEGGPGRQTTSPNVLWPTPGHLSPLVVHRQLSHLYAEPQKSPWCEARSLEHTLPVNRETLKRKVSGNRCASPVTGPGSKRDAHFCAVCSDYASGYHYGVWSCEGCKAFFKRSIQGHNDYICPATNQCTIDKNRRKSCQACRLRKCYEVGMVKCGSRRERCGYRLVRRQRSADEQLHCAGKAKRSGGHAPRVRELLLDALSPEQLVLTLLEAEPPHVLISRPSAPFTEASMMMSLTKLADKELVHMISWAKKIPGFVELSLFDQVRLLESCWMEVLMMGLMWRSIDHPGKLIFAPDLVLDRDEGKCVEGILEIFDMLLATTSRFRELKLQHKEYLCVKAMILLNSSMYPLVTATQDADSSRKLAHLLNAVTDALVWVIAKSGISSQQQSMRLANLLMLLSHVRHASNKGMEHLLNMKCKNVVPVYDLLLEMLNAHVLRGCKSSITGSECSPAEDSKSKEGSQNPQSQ
Method in brief: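 Read-out: beta-lactamase FRET fluorescence. Cell line: ER-beta-UAS-bla HEK293T in 2% charcoal-stripped FBS. Exposure: 16 hr at 37C. Substrate step: 2 h at room temperature.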

[4] = biological target: Estrogen receptor beta (Homo sapiens) (UniProt Q92731); experiment: qHTS assay to identify small molecule antagonists of the estrogen receptor beta (ER-beta) signaling pathway (AID 1259378; active means well fitted inhibition curve with a large enough effect in the signal ratio in the repeat runs, not every such curve was filed as active; the % refers to the signal ratio)
Method in brief: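 ER-beta-UAS-bla HEK293T cells in 2% charcoal-stripped FBS medium treated with compound plus 1nM final 17-beta-estradiol for 16 hr at 37C. Beta-lactamase reporter read by FRET substrate fluorescence after 2 hours at room temperature.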

[5] = qHTS assay to identify small molecule agonists of the androgen receptor (AR) signaling pathway in the presence of an antagonist - cell viability counter screen (AID 1259379);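 further: MDA-kb2 human breast cancer cells carrying an MMTV luciferase reporter; series mostly up to about 92 µM; nearly all actives have a fitted effect of over 25% in size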
Method in brief: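 Viability counter screen: CellTiter-Fluor fluorescence, measured in the same wells as the luciferase read-out. MDA-kb2 cells, 3,000/well, with nilutamide at 3.0uM final and compounds at 15 concentrations, 16 hr at 37C, 0% CO2.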

[6] = qHTS assay to identify small molecule agonists of the estrogen receptor beta (ER-beta) signaling pathway - cell viability counter screen (AID 1259380); further: nearly all actives have a fitted effect of over 30% in size
Method in brief: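 Luminescence read-out (CellTiter-Glo, 30 min, room temp) taken in the same wells as the beta-lactamase reporter assay; ER-beta-UAS-bla HEK293T cells exposed to DMSO-dissolved compounds for 16 hr at 37C in 2% charcoal-stripped FBS medium.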

[7] = qHTS assay to identify small molecule antagonists of the estrogen receptor beta (ER-beta) signaling pathway - cell viability counter screen (AID 1259382); further: series mostly up to about 92 µM; nearly all actives have a fitted effect of over 55% in size
Method in brief: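 Luminescent ATP read-out (CellTiter-Glo, 30 min, RT) taken in the same wells as the bla reporter assay. HEK293T ER-beta-UAS-bla cells in 2% charcoal-stripped FBS were exposed to compounds with 1nM E2 for 16 hr at 37C.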

[8] = biological target: Estrogen receptor (Homo sapiens) (UniProt P03372); experiment: qHTS assay to identify small molecule agonists of the estrogen receptor alpha (ER-alpha) signaling pathway in the presence of an antagonist (AID 1259383; calls by dose curve; further: top concentration of the series differs between compounds; nearly all actives have a fitted effect of over 15% in size)
Chain of Estrogen receptor (Homo sapiens) (P03372 whole entry, looked up): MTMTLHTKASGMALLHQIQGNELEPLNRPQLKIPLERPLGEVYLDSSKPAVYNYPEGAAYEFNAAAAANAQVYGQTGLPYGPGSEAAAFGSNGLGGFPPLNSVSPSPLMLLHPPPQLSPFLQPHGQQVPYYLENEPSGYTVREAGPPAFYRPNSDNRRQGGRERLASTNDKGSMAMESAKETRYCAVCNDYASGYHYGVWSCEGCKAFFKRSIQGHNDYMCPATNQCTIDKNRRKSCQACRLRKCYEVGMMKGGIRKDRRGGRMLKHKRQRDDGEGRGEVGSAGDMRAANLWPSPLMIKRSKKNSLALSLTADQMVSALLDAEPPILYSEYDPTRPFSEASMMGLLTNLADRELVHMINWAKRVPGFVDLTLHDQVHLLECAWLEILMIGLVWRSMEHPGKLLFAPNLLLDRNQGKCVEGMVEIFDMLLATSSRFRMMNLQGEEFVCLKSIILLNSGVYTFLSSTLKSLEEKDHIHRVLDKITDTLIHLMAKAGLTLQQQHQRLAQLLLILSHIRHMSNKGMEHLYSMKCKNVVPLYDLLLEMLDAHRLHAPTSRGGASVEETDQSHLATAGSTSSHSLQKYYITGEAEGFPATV
Method in brief: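 Luciferase luminescence (ONE-Glo, 30min at room temperature) measured in VM7Luc4E2 cells after 22hr compound exposure at 15 concentrations, with 10.0nM ICI-182,780 final present; cells express endogenous ER-alpha and carry four EREs upstream of luciferase.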

[9] = qHTS assay to identify small molecule agonists or antagonists of the thyroid stimulating hormone receptor (TSHR) signaling pathway - wild type cell line counter screen (AID 1259384; calls by dose curve)
Method in brief: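 Wild-type Hek293 cells, 800/well, 18 h at 37C, then compound with Ro20-1724 for 30 min RT. cAMP by HTRF (cAMP-d2/anti-cAMP cryptate), 1 h RT, fluorescence read. 15 concentrations, triplicates.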

[10] = biological target: Thyrotropin receptor (Homo sapiens) (UniProt P16473); experiment: qHTS assay to identify small molecule antagonists of the thyroid stimulating hormone receptor (TSHR) signaling pathway (AID 1259385; calls by dose curve; further: nearly all actives have a fitted effect of over 20% in size)
Chain of Thyrotropin receptor (Homo sapiens) (P16473 whole entry, looked up): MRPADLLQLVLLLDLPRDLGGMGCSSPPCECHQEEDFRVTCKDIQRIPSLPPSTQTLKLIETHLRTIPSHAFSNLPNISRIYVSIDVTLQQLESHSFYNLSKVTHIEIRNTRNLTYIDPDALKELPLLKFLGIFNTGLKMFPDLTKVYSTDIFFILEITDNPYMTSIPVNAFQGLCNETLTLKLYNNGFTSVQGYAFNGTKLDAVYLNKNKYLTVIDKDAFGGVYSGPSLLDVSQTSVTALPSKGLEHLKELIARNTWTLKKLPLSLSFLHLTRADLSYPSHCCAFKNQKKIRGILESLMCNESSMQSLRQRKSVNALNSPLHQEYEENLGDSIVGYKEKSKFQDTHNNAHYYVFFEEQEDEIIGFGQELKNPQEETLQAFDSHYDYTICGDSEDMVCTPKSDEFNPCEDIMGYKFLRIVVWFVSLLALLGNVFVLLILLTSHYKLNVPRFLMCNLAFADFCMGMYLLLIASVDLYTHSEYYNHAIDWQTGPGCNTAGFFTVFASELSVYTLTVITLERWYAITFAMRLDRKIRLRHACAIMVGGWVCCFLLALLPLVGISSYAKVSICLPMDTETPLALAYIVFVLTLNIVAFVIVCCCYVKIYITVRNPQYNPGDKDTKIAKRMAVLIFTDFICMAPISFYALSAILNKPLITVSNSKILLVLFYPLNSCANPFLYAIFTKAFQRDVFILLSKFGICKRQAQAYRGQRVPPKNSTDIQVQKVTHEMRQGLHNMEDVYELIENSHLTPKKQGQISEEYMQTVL
Method in brief: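 TSHR-HEK293 cells (800/well) plated 18 h, then compounds with Ro20-1724 and TSH at 1.5 ng/mL final, 30 min at room temperature. cAMP quantified by HTRF (cAMP-d2/anti-cAMP-cryptate, 1 h); 15 concentrations in triplicate.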

[11] = qHTS assay to identify small molecule agonists of the estrogen receptor alpha (ER-alpha) signaling pathway in the presence of an antagonist - cell viability counter screen (AID 1259386);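 further: cells exposed to compounds for 22 h at 37 °C before the viability read; nearly all actives have a fitted effect of over 30% in size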; further: potency means the concentration at half of the fitted maximal effect
Method in brief: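 Read-out: CellTiter-Fluor fluorescence after 1hr reagent incubation, measured in the same wells as the luciferase readout. VM7Luc4E2 cells were exposed to 15 compound concentrations with 10.0nM ICI-182,780 for 22hr at 37C.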

[12] = biological target: Progesterone receptor (Homo sapiens) (UniProt P06401); experiment: qHTS assay to identify small molecule agonists of the progesterone receptor (PR) signaling pathway (AID 1346784; calls by dose curve; further: nearly all actives have a fitted effect of over 30% in size)
Chain of Progesterone receptor (Homo sapiens) (P06401 whole entry, looked up): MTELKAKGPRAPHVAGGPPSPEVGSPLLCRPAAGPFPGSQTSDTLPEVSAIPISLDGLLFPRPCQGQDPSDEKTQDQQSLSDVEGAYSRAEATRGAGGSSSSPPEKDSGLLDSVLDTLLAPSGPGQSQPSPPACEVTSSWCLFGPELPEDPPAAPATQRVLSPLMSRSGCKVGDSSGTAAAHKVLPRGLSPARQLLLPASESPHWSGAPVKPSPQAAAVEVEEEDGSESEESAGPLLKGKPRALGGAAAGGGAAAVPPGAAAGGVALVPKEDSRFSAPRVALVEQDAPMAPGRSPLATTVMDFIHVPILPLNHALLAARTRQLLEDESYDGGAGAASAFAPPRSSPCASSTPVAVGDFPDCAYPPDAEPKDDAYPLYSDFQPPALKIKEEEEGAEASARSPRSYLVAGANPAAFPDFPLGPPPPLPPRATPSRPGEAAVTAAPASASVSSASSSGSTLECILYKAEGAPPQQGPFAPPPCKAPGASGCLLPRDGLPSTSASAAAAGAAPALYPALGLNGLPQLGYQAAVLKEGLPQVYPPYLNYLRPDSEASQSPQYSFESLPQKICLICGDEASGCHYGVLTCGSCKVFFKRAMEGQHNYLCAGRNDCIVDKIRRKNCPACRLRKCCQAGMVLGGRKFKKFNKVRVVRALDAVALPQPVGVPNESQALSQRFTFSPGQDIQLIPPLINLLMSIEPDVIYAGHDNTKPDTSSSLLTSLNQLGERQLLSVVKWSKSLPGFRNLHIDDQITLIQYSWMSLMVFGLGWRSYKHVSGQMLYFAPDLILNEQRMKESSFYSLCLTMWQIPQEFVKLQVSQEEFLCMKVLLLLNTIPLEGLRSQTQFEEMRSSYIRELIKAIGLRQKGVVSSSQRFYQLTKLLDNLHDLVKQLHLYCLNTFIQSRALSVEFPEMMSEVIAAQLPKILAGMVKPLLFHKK
Method in brief: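 Compounds were tested for PR agonism in HEK 293T cells bearing a beta-lactamase gene under UAS control. Treatment lasted 16 hr at 37C; signal came from fluorescence of a FRET substrate.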

[13] = biological target: Progesterone receptor (Homo sapiens) (UniProt P06401); experiment: qHTS assay to identify small molecule antagonists of the progesterone receptor (PR) signaling pathway (AID 1346795; active means well fitted inhibition curve with a large enough effect in the signal ratio in the repeat runs, not every such curve was filed as active; the % refers to the signal ratio; further: potency means the concentration at half of the fitted maximal effect)
Method in brief: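 In HEK293T cells bearing the PR-UAS-bla reporter, compound effects on promegestone-driven (1 nM) beta-lactamase expression are assessed after 16 hr using a fluorescent FRET substrate incubated 2 hr at room temperature.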

[14] = qHTS assay to identify small molecule antagonists of the progesterone receptor (PR) signaling pathway - cell viability counter screen (AID 1346798); further: series mostly up to about 92 µM; nearly all actives have a fitted effect of over 50% in size
Method in brief: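 Following a 4 hr attachment, PR-UAS-bla HEK293T cells in charcoal-stripped FBS medium were exposed to compounds with R5020 for 16 hr; CellTiter-Glo was added and luminescence read after 30 min at room temperature.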

[15] = qHTS assay to identify small molecule agonists of the progesterone receptor (PR) signaling pathway - cell viability counter screen (AID 1346799; calls by dose curve; further: nearly all actives have a fitted effect of over 45% in size; further: potency means the concentration at half of the fitted maximal effect)
Method in brief: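 Here, 3,000 PR-UAS-bla HEK293T cells per well were treated with compounds for 16 hr after a 6 hr preincubation at 37C and 5% CO2; cell viability is the CellTiter-Glo luminescence signal.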

[16] = qHTS assay to identify small molecule antagonists of the TGF-beta/Smad signaling pathway - cell viability counter screen (AID 1346824); further: nearly all actives have a fitted effect of over 50% in size
Method in brief: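 SBE-bla HEK 293T cells, incubated overnight, then compound plus 0.25 ng/mL TGF-beta1 (stock added) for 5 hr at 37 C. Viability was read in the same wells by CellTiter-Glo luminescence after 30 min at room temperature.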

[17] = qHTS assay to identify small molecule agonists of the TGF-beta/Smad signaling pathway - cell viability counter screen (AID 1346829); further: top concentration of the series differs between compounds; nearly all actives have a fitted effect of over 45% in size
Method in brief: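 Cytotoxicity counter screen: CellTiter-Glo luminescence (30 min, room temperature) measured in the SBE-bla HEK 293T reporter wells after 5 hr compound treatment at 37 C and the 2 hr substrate step.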

[18] = qHTS assay to identify small molecule agonists of the TGF-beta/Smad signaling pathway (AID 1346859; active means well fitted activation curve with a large enough effect in the signal ratio in the repeat runs, not every such curve was filed as active; the % refers to the signal ratio; further: series mostly up to about 77 µM)
Method in brief: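 Each well held 4,000 SBE-bla HEK 293T cells incubated overnight before compound addition; 5 hr later the cleavable FRET substrate went on for 2 hr at room temperature, and fluorescence was read at two emissions.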

[19] = biological target: Thyrotropin-releasing hormone receptor (Homo sapiens) (UniProt P34981); experiment: qHTS assay to identify small molecule antagonists of the thyrotropin-releasing hormone receptor (TRHR) signaling pathway (AID 1346877; active means well fitted inhibition curve with a large enough effect in the repeat runs, not every such curve was filed as active; further: series mostly up to about 51 µM)
Chain of Thyrotropin-releasing hormone receptor (Homo sapiens) (P34981 whole entry, looked up): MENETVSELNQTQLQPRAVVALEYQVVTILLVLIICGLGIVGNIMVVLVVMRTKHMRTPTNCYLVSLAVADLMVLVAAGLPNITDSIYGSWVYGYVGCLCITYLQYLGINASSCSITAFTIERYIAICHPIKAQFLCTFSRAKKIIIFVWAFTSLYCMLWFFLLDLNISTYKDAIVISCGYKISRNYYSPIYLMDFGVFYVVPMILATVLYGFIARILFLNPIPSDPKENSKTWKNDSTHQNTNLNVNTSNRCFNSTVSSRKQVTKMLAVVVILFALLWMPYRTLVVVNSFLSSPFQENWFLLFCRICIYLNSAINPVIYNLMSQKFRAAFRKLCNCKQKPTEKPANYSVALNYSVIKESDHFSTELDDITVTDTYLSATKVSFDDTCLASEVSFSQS
Method in brief: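 HEK293/TRHR cells, 18 h, 37 °C; Ca2+ dye 2 h; cpd 5 min RT; TRH 1 nM final; fluorescence read 3 min, 1 s intervals; 15 concs, triplicate.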

Compound | Potency [1] | Potency [2] | Potency [3] | Potency [4] | Potency [5] | Potency [6] | Potency [7] | Potency [8] | outcome [9] | Potency [10] | Potency [11] | Potency [12] | Potency [13] | Potency [14] | Potency [15] | Potency [16] | Potency [17] | outcome [18] | Potency [19]
Brc1ccccc1 | inactive | inactive | inactive | inactive | inactive | inactive | inactive | inactive | inactive | inactive | inactive | inactive | inactive | inactive | inactive | inactive | inactive | inactive | inactive
ClCCCCBr | inactive | inactive | inactive | inactive | inactive | inactive | inactive | – | inactive | inactive | inactive | inactive | inactive | inactive | – | inactive | inactive | inactive | inactive
C=C(C#N)CCC#N | inactive | inactive | inactive | inactive | inactive | inactive | inactive | inactive | inactive | inactive | inactive | – | inactive | inactive | inactive | inactive | inactive | inactive | inactive
[O-][Cl+]O | inactive | inactive | inactive | inactive | inactive | inactive | inactive | inactive | – | – | inactive | inactive | inactive | inactive | inactive | inactive | inactive | inactive | inactive
CC(C)(CCl)C(=O)Cl | inactive | 12.2 µM (active) | inactive | inactive | inactive | inactive | – | – | inactive | inactive | – | inactive | inactive | – | 48.5 µM (active) | inactive | inactive | inactive | –
CCCCc1c(C)nc(NCC)nc1OS(=O)(=O)N(C)C | inactive | 61.1 µM (active) | inactive | – | inactive | inactive | inactive | inactive | inactive | inactive | 48.6 µM (active) | inactive | 27.3 µM (active) | – | – | inactive | inactive | inactive | inactive
Cl/C=C\C[N+]12CN3CN(CN(C3)C1)C2 | inactive | inactive | inactive | inactive | – | inactive | inactive | inactive | inactive | inactive | inactive | inactive | inactive | inactive | – | inactive | inactive | inactive | inactive
